Measurements reported in the supplement of paper PMC10849652.
Targets with a hit are over-represented here; the source holds about 7,900 in all. About 0.6% of all pairs of compound and target were hits. Unmarked numbers belong to inactive results.

compound: Cc1ccc(C(=O)N(CCCN)[C@@H](c2nc3cc(Cl)ccc3c(=O)n2Cc2ccccc2)C(C)C)cc1 [ispinesib]; experiment: log2 fold change, soluble protein after heating vs DMSO (PISA); higher = thermal stabilisation; K562 cells, 10 uM, 30 min; active = over 0.2 and 3.5 SD of the protein, either way, in both replicates (recomputed)
Outline: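 Soluble protein was defined as the supernatant after 21,000xg for 90 min. It came from K562 cells at 2×10^6 cells/mL given 10 μM compound for 30 min, heated in aliquots for 3 min across 48°C-58°C, pooled, and extracted in PBS with 0.5% NP-40 at 4°C, and was quantified by TMTpro 16plex LC-MS/MS with equalised channel sums. Thermal stability against control samples, from duplicates, is reported as log2 fold change.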

Chain of UniProt Q9UKL0 (Q9UKL0 whole entry, looked up): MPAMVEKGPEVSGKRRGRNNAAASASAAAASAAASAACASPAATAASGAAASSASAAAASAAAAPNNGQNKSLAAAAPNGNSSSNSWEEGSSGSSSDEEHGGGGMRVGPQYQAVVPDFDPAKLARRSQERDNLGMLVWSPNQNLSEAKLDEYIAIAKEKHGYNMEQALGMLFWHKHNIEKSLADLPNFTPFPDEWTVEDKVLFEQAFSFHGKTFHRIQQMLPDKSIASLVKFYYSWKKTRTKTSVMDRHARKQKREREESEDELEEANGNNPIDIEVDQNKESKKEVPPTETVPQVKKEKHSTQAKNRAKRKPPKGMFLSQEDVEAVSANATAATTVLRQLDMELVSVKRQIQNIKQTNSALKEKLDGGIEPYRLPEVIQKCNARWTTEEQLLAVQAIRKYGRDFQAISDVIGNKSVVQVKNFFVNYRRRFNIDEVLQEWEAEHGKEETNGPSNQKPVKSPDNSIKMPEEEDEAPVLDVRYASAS
Chain of UniProt Q9NQG5 (Q9NQG5 whole entry, looked up): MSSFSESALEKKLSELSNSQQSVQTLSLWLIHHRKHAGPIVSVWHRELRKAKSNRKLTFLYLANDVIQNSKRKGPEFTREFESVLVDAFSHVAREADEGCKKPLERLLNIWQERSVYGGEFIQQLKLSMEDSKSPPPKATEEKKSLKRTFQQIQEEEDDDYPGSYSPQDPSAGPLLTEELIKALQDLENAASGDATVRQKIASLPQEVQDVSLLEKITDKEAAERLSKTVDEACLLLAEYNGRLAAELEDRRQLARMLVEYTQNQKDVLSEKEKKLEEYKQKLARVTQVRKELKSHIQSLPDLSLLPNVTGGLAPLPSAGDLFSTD
Chain of UniProt Q14151 (Q14151 whole entry, looked up): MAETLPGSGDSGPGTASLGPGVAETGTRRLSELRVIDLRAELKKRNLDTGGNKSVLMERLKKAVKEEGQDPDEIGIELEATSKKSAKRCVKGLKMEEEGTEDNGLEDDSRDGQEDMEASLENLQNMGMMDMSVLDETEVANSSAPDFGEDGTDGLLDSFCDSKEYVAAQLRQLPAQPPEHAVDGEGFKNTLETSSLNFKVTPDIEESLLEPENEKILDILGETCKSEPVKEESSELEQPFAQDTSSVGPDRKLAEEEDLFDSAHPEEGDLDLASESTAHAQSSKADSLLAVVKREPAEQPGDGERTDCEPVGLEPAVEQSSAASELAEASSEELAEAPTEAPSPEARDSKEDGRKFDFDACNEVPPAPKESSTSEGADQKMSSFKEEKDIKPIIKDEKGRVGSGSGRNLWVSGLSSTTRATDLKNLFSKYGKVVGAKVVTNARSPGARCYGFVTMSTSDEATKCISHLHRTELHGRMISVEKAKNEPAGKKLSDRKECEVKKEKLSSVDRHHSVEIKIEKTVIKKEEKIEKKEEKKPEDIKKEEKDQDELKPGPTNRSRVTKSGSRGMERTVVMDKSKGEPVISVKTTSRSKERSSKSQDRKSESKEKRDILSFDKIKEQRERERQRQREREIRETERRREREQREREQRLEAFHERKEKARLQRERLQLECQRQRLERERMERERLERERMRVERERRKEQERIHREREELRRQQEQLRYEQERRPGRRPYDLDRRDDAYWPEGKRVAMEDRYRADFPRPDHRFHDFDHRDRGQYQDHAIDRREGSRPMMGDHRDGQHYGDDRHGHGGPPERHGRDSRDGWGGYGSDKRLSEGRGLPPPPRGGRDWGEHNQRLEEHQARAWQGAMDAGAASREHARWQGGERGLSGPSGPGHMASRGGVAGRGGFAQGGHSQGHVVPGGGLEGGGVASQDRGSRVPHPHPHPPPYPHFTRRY
Chain of UniProt P41440 (P41440 whole entry, looked up): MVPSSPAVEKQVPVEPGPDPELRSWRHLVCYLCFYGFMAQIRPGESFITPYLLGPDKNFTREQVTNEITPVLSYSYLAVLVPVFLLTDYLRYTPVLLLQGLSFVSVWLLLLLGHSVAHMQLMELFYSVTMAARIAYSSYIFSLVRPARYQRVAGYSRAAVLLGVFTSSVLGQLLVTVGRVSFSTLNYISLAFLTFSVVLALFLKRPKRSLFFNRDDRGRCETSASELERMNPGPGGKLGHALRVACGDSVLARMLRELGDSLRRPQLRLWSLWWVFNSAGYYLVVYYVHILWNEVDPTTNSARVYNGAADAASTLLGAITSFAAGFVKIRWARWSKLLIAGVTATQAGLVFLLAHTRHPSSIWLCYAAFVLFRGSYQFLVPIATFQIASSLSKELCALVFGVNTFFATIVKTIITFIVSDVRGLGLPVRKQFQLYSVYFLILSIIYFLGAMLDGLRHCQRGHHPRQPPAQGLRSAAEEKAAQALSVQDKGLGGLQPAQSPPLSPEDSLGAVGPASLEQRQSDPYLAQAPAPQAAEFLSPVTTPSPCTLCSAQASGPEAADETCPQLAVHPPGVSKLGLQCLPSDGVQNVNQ
Chain of UniProt Q04864 (Q04864 whole entry, looked up): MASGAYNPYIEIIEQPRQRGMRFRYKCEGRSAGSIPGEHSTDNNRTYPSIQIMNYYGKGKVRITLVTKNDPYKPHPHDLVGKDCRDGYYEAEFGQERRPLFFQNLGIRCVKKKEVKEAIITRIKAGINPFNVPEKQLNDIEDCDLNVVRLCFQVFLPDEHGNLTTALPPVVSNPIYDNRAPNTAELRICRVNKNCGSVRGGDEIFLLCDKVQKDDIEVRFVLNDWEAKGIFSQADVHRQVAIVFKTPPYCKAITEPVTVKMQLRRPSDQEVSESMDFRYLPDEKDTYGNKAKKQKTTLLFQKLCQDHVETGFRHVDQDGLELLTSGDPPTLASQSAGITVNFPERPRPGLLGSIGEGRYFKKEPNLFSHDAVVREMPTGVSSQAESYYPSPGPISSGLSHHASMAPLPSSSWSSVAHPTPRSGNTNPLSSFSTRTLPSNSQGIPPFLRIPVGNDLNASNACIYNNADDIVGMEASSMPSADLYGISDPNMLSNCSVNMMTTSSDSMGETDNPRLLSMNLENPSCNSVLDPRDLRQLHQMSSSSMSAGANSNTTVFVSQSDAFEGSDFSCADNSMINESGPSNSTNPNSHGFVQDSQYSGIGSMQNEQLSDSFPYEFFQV
Chain of UniProt Q8WXD2 (Q8WXD2 whole entry, looked up): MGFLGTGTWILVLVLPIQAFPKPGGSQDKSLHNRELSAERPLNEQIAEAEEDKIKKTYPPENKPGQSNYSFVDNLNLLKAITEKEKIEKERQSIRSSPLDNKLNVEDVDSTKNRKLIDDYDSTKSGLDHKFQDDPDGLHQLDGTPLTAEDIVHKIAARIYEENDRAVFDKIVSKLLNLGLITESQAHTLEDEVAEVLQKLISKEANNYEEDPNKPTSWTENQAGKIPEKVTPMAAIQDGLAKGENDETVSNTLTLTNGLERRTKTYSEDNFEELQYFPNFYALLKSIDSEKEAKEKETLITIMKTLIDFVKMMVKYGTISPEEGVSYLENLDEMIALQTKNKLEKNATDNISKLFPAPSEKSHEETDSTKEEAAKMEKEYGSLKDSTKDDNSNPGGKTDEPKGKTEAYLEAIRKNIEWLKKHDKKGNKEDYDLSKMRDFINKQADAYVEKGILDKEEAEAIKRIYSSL
Chain of UniProt Q9NX18 (Q9NX18 whole entry, looked up): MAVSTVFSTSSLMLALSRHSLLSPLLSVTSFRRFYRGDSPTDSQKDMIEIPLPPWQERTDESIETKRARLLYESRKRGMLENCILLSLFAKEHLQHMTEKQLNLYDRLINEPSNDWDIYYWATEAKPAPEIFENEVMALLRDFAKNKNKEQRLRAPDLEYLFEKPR
Chain of UniProt O94885 (O94885 whole entry, looked up): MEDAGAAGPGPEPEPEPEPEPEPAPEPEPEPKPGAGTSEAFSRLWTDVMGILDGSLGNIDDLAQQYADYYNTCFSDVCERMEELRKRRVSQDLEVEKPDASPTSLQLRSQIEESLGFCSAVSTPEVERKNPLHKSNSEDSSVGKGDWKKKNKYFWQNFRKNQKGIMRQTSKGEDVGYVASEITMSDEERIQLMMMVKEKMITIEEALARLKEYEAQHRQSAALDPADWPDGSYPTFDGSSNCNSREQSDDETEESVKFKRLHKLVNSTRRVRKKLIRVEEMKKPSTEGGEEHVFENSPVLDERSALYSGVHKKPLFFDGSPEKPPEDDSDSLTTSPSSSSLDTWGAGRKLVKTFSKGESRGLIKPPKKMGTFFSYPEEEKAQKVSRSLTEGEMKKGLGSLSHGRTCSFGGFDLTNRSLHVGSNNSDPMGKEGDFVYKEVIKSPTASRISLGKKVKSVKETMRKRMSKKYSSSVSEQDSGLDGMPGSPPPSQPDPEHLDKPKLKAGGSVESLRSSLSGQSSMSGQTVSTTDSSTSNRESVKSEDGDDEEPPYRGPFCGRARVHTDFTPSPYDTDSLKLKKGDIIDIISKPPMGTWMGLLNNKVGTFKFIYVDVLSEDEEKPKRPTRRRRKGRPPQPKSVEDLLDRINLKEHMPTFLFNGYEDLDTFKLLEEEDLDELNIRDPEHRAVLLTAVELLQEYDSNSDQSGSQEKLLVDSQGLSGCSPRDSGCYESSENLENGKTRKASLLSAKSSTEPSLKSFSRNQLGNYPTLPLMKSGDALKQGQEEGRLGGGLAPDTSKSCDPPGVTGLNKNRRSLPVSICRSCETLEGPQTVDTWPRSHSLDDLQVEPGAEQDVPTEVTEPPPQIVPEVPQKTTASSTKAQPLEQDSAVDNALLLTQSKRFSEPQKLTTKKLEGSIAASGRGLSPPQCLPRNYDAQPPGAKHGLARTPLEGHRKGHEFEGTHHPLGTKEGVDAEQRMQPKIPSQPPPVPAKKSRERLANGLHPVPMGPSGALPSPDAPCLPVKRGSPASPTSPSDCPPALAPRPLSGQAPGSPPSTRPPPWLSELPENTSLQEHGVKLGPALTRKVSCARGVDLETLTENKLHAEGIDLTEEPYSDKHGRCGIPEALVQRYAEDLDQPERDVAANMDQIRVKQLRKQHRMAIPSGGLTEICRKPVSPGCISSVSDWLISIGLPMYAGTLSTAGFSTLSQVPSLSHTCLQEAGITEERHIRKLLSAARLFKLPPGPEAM
Chain of UniProt P63208 (P63208 whole entry, looked up): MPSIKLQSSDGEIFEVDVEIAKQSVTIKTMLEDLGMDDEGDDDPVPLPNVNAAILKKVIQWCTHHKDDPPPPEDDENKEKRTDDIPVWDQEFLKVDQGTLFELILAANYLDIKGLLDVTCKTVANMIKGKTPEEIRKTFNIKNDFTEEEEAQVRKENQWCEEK

| Target | log2 fold change |
| --- | --- |
| SLBP (UniProt Q14493) | -0.063 |
| RDH10 (UniProt Q8IZV5) | 0.036 |
| SAFB2 (UniProt Q14151) | -0.043 |
| SEC23A (UniProt Q15436) | 0.023 |
| SCG3 (UniProt Q8WXD2) | 0.171 |
| RUFY1 (UniProt Q96T51) | -0.065 |
| SLC19A1 (UniProt P41440) | 0.083 |
| SFXN5 (UniProt Q8TD22) | 0.049 |
| RAC3 (UniProt P60763) | -0.013 |
| RPRD1B (UniProt Q9NQG5) | 0.039 |
| SDHC (UniProt Q99643) | 0.047 |
| RRAGC (UniProt Q9HB90) | -0.153 |
| RPS19 (UniProt P39019) | -0.081 |
| RHEB (UniProt Q15382) | 0.042 |
| RBM17 (UniProt Q96I25) | 0.007 |
| SIRT2 (UniProt Q8IXJ6) | -0.001 |
| RBM12 (UniProt Q9NTZ6) | 0.008 |

| Target | log2 fold change |
| --- | --- |
| SASH1 (UniProt O94885) | -0.116 |
| RPS20 isoform 2 (UniProt P60866) | -0.066 |
| RPP14 (UniProt O95059) | 0.03 |
| RBM25 (UniProt P49756) | -0.049 |
| RCOR1 (UniProt Q9UKL0) | -0.031 |
| RPS12 (UniProt P25398) | 0.017 |
| RAB9A (UniProt P51151) | -0.168 |
| REL (UniProt Q04864) | -0.088 |
| RAB5C isoform 2 (UniProt P51148) | 0.054 |
| RPS27A (UniProt P62979) | -0.047 |
| SKP1 (UniProt P63208) | 0.089 |
| RRP9 (UniProt O43818) | 0.12 |
| RALA (UniProt P11233) | 0.03 |
| SDHAF2 (UniProt Q9NX18) | 0.006 |
| RBM39 (UniProt Q14498) | -0.032 |
| RNPEP (UniProt Q9H4A4) | -0.086 |
